A word on the inhibition: it is the drop in the measured response relative to a control, in per cent.

Out of some 360,000 compounds screened, about 4,600 (1.3%) were called active. The entries come from a sample that favours actives as a whole. Unmarked numbers belong to inactive results.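 How the source made its calls: active means percent inhibition above its own plate's cutoff, namely the mean of that plate's compound wells plus 3 SD; inactive means the rest.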

For the assay, the target named is Muscarinic acetylcholine receptor M1 (Homo sapiens) (UniProt P11229). In words: human M1 muscarinic receptor antagonists, primary screen, CHO-K1 cells, Fluo-8 calcium fluorescence, 1536-well (AID 588852).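 Further: peak over basal fluorescence ratio during 140 s after agonist addition; 0% = ACh EC80 plus DMSO and 100% = DMSO alone without agonist.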 As to conditions: CHO-K1 hM1, Fluo-8 calcium fluorescence, ACh EC80 antagonist; at 3 µM; stronger effect = higher value.
Muscarinic acetylcholine receptor M1 (Homo sapiens), sequence (P11229 whole entry, looked up): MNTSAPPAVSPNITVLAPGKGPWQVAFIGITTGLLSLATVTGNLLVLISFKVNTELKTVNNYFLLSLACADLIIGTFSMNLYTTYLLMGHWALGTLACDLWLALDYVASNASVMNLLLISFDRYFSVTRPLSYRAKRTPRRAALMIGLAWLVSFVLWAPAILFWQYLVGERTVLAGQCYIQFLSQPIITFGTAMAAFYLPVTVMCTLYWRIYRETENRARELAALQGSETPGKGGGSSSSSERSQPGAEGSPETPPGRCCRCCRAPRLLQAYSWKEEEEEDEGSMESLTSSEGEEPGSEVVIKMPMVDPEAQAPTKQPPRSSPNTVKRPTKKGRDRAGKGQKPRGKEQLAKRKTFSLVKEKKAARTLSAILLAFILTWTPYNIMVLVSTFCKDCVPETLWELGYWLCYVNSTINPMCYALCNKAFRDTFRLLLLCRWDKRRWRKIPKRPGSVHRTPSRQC
As for `CC(=O)c1cccc(OCc2cc(C(=O)NC(C)Cc3cccnc3)no2)c1` (configuration not stated), the inhibition was 18.6%.

Consider `COc1ccc(-c2cc(NC=O)c3ncc(-c4cc(OC)c(OC)c(OC)c4)n3c2)c(OC)c1`, for which the inhibition was 5.71%. Next, `COc1cc(/C=C/C(=O)N2c3ccccc3Sc3ccc(C(F)(F)F)cc32)cc(OC)c1OC`: -6.22%; `CCCCN(C)C(=O)c1ccc2c(c1)N(CC)C(=O)c1ccccc1S2(=O)=O`: 37.7% (active); `NS(=O)(=O)c1cccc(NC(=O)CC23CC4CC(CC(Br)(C4)C2)C3)c1`: 6.38%. Next, `COc1cc(C(=O)N(C)Cc2cccc(OC)c2OC)ccc1OCC(=O)Nc1cccc(C(F)(F)F)c1`: 5.88%. Regarding `CN1CCN(CCCCOc2ccccc2-c2ccccc2)CC1`, the inhibition was -6.34%. Next, `C=C(C)C1CC=C(C)/C(=N/NC(=O)CCCNc2cccc(C)c2)C1` (configuration not stated): 10%; `O=C(c1ccccc1)C(O)(CN1CCCCC1)c1ccccc1` (configuration not stated): 1.74%. In the case of `O=[N+]([O-])c1ccc(CN2CC(N3CC=CC3)CS2(=O)=O)cc1` (configuration not stated) it was 7.78%. In the case of `CC(C)CN1CCC1(C)C(=O)Nc1ccc(OC(F)F)cc1` (configuration not stated) it was 1.99%.

For the compound `COc1cccc(C(=O)OCC(=O)c2[nH]c(C)c(C(C)=O)c2C)c1`, the inhibition was 8.52%. Turning to `O=C(OCC(=O)N1CCc2ccccc21)C1CCCN1S(=O)(=O)c1ccc(Cl)cc1` (configuration not stated), the inhibition is -8.54%. Next, `CC(=O)N1CCCc2cc(S(=O)(=O)CCC(=O)N3CCN(c4ccccc4)CC3)ccc21`: -7.27%; `CCN(CC(=O)Nc1c(F)cccc1F)C(=O)Cc1cccs1`: -16.3%. `COc1ccc(CN2CCCC(C(=O)N3CCCCC3)C2)cc1` (configuration not stated): the inhibition was 5.19%. With `COc1cc(C(=O)NCc2cc3cc(Cl)ccc3n2C)cc(OC)c1OC`, the inhibition is -19.2%. Regarding `COc1ccc(N2CCN(C(=O)COc3ccc4c(C)cc(=O)oc4c3)CC2)cc1`, the inhibition is -5.75%. Turning to `CN(C)C(=O)N1CCNCC1`, the inhibition was -11.2%. In the case of `CCN1CCC(O)(/C=C/c2ccc(C)cc2)C(C(=O)/C=C/c2ccc(C)cc2)C1` (configuration not stated), the inhibition is 5.04%. In the case of `O=C(c1ccc(N2CCCC2=O)cc1)N1CCN(c2ccc(C(F)(F)F)cc2[N+](=O)[O-])CC1` it was 53.8% (active). Consider `CCC(=O)Nc1cc(C(F)(F)F)ccc1N1CCCC1`, for which the inhibition is 3.67%. In the case of `CC(=O)c1cccc(NC(=O)C2CCN(C(=O)c3ccccc3Cl)CC2)c1` it was -5.19%; in that of `CCOC(=O)c1cc2cc(C)ccc2[nH]1`, 6.42%; in that of `CCC(=C/c1sc2ccc3ccccc3c2[n+]1C)/C=C1\Sc2ccc3ccccc3c2N1C`, -7.73%. In the case of `CCCCc1nc2ccc(F)cc2cc1C` it was -6.44%; in that of `O=C(O)CC/C(=N\NC(=O)c1ccc(F)cc1)c1ccc(Br)cc1`, -10.2%.

For `Cc1nc2ccccc2cc1OCc1ccc(F)cc1`, the inhibition was 18% (active). In the case of `O=C(CSc1nnc(-c2ccco2)o1)NCC(=O)c1ccccc1` it was -3.08%. In the case of `CC(CCc1ccc(O)cc1)NCc1ccc(Cl)cc1Cl` (configuration not stated) it was 30.2% (active).

`CN(Cc1ccccc1F)C(=O)C(Cc1ccccc1)NC(=O)c1ccccc1` (configuration not stated): the inhibition is 33.5% (active).

Consider `O=C(c1ccc(-n2cnnn2)cc1)N1CCN(C(c2ccccc2)c2ccccc2)CC1`, for which the inhibition is 78.5% (active).

With `CC(C)C(=O)Nc1nnc(Sc2ccc(N(C)C)cc2)s1`, the inhibition is -14.1%. On to `CC(=O)N1CCOc2ccc(S(=O)(=O)N3CCC(C(=O)Nc4ccccc4F)CC3)cc21`, for which the inhibition is -13.2%.

`Cc1nnc(NC2=NCCCCC2)o1`: the inhibition is 4.98%. Consider `Cc1ccc(S(=O)(=O)NCC(=O)N(CC(=O)NCC2CCCO2)c2cccc(F)c2)cc1` (configuration not stated), for which the inhibition is -7.09%. In the case of `CCc1ccc(NC(=O)C(=O)N/N=C(\C)CC(=O)NCCOC)cc1`, the inhibition was -7.5%. With `CCN(CC)S(=O)(=O)c1ccc(OC(C)C)c(N)c1`, the inhibition was -11.4%. Next, `CCCCCCC(O)(CCN1CCCCC1)c1ccccc1` (configuration not stated): 98.8% (active); `CSc1ccc(CNC(=O)C2(C)CCCN2C)cc1` (configuration not stated): -11.7%; `CCOC(=O)Nc1ccc2c(c1)N(C(=O)CCN1CCN(CCO)CC1)c1ccccc1CC2`: 16.4%. In the case of `CCc1ccc2c(c1)NC(=O)C2(C)Cc1ccc(OC(F)(F)F)cc1` (configuration not stated) it was -13.1%; in that of `C=CCOc1ccc(/C=C/C(=O)OCC(=O)NCC2CCCO2)cc1` (configuration not stated), -1.61%; in that of `COc1ccc(NC(=O)c2cc(-c3cc(OC)c(OC)c(OC)c3)nc3ccccc23)c(OC)c1`, -10.6%. As for `COc1ccc(-c2cc(C(=O)N(C)Cc3ccc(OC)c(OC)c3OC)c3ccccc3n2)cc1OC`, the inhibition is 41.5% (active).

`Cc1nc(NC(=O)CCC(=O)O)sc1C(=O)N(C)C`: the inhibition is 2.74%. In the case of `C[N+]1(CC(O)COc2ccccc2)CCN(C(=O)c2ccc([N+](=O)[O-])cc2)CC1` (configuration not stated) it was -2.65%.

As to `NC1=NC(=O)C2(COC(c3ccccc3Cl)OC2)S1` (configuration not stated), the inhibition is -9.62%.

`O=C(CSCc1ccc(Br)cc1)Nc1ccc(S(=O)(=O)N2CCCCCC2)cc1`: the inhibition was 4.8%. In the case of `Cn1nccc1NS(=O)(=O)c1ccc(F)cc1` it was -14.9%; in that of `CCCN1C2CCCC1CC(NC(=O)c1cccc(OC)c1)C2` (configuration not stated), -14.2%. For the compound `CCN1/C(=C\c2ccc3ccccc3[n+]2CC)Sc2cc(C)ccc21`, the inhibition is 59% (active). Next, `CC1CN(C(=O)c2ccc3c(c2)OCO3)OC(c2ccccc2)O1` (configuration not stated): 1.63%; `CSc1ncccc1C(=O)NCC(c1ccco1)N1CCCCC1` (configuration not stated): 34.8% (active). Take `COc1cccc(NC(=O)COc2cccnc2[N+](=O)[O-])c1`: the inhibition is -7.66%. In the case of `COC(=O)C1=C(C)NC2=C(C(=O)c3ccccc32)C1c1ccc(-c2ccc(C(=O)O)cc2)o1` (configuration not stated) it was 32.9% (active). In the case of `CC(C)C1C(=O)N(Cc2cn(CCC3OCCO3)nn2)CCS(=O)(=O)N1Cc1ccc(-c2ccccc2C(F)(F)F)cc1` (configuration not stated) it was -16.4%.

(Values after PubChem BioAssay AID588852 (The Scripps Research Institute Molecular Screening Center, 2011).)
